# Sampled rows, rich in hits. Any-hit rate of the full collection: about 2%.
# Granule exo inh: LAMP-1 surface exposure blockers, TALL-104 cells – cell-based, flow cytometry, MLPCN library, primary screen | TALL-104 LAMP-1 surface exposure; cells stimulated with thapsigargin and PMA | inhibition, % at 10 µM | actives 0.66% (n = 360,000) | AID 651702, 2012;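 active = inhibition above about 55%, limit read from the data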
# Rev-erbA mod: modulators of Rev-erb alpha DNA binding, primary screen, biochemical, FITC-DNA, fluorescence polarization, uHTS | Nuclear receptor subfamily 1 group D member 1 (Homo sapiens), P20393 | Rev-erbα–FITC-DNA binding, 90 min | activity, % at 10 µM | actives 0.79% (n = 370,000) | AID 1259318, 2017;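 active = activity above about 14%, limit read from the data; passing the limit was not always enough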;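 note: 0% = DMSO wells with 35 nM protein and 100% = DMSO wells with 750 nM protein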
# Target sequence (P20393 whole entry, looked up): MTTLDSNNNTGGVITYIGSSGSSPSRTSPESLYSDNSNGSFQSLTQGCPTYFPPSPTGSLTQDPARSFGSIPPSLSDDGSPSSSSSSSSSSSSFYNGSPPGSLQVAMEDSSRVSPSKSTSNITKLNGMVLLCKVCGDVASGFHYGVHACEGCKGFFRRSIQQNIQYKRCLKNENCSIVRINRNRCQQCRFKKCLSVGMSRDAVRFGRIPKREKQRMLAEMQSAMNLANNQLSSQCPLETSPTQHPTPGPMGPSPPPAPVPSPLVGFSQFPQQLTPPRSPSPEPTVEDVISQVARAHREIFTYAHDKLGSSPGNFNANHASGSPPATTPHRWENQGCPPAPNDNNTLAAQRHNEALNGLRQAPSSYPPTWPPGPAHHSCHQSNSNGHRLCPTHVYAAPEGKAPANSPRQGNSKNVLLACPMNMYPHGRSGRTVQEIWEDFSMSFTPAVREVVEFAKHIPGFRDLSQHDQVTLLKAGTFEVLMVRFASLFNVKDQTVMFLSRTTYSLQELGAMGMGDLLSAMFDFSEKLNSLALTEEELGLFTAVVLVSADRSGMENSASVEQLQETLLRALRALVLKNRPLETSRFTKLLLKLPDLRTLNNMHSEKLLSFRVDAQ
# VLA-4 inh: inhibition in human VLA-4 binding assay, primary screen, VLA-4 allosteric modulator project, MLPCN library, flow cytometry, VLA-4 expressing cells; actives 0.2% (n = 330,000); Integrin alpha-4 (Homo sapiens), P13612; ligand binding flow cytometry; inhibition, % (about 7 µM as worked out from the volumes in the protocol); AID 2557, 2010; in the data active = inhibition above about 50%
# ABCB6 inh 2: ABCB6 transporter inhibitors, primary screen, K562-ABCB6 cells, flow cytometry, MLPCN library. fluorescence ratio to DMSO, % at 10 µM. AID 602162, 2011. actives 0.19% (n = 360,000). K562-ABCB6 porphyrin accumulation, 1 h; stronger effect = lower value;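 active = fluorescence ratio to DMSO below 75%, the collection mean minus 3 SD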;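 note: signal is porphyrin accumulated inside mitochondria; 100% equals median channel fluorescence of DMSO control wells; lower ratio means ABCB6 inhibition with less porphyrin fluorescence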
# PG9 Ab binder: binders of HIV-1 gp120 antibody PG9, primary screen, biochemical, TR-FRET; TR-FRET gp120-PG9 antibody binding; AID 624416, 2012; actives 0.43% (n = 360,000); inhibition, % at 6.7 µM; HIV-1 gp120 / PG9 antibody interaction; in the data active = inhibition above about 8.5%
# VLA-4 mod pick: retest of VLA-4 allosteric modulators, confirmation, cell-based, cherry-picked plates, U937, HUTS-21 LIBS antibody | AID 2813, 2010 | inhibition, % at 6.7 µM | shares compounds with VLA-4 inh | actives 2% (n = 1,300) | U937 cells, HUTS-21 LIBS mAb binding, flow cytometry; LDV ligand present at threefold Kd; in the data active = inhibition above about 40%;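 note: 0% = ligand without compound and 100% = no ligand background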
# An asterisk follows results filed as active; i = inactive; . = no result given; ! = not active in a repeat.
SMILES,Granule exo inh,Rev-erbA mod,VLA-4 inh,ABCB6 inh 2,PG9 Ab binder,others
CC(COc1cccc(Br)c1)CN1CCC(C(O)(c2ccccc2)c2ccccc2)CC1 (stereo not drawn),.,-4,.,.,.,
CCC(C(=O)OCC(=O)Nc1c(C)n(C)n(-c2ccccc2)c1=O)c1ccccc1 (stereo not drawn),-4,-1,36,100,-1,VLA-4 mod pick=-2
COc1cc(NS(=O)(=O)c2ccc(N/C=C(\C#N)c3nc4cc(Cl)ccc4o3)cc2)nc(OC)n1,-1,-5,-20,55*,0,
COc1cc(C2NC(=O)c3ccccc3O2)cc(OC)c1OC (stereo not drawn),0,-5,22,97,-1,
COc1ccccc1C1c2ccc3ccccc3c2Oc2ncn(CCN(C)C)c(=N)c21 (stereo not drawn),46,-3,20,98,1,
CCCCNC(=O)C[C@H]1C(=O)N(Cc2ccc(OC)cc2)C2=CCCCC[C@@]21C(=O)OC,.,-1,.,.,.,
O=C(c1ccccc1)c1ccc2nc(N3CCN(C(=O)c4ccco4)CC3)c3nncn3c2c1,11,-31,55*,101,3,VLA-4 mod pick=-5
Cc1cc(C)nc(NS(=O)(=O)c2ccc(Br)cc2)n1,0,4,14,100,1,VLA-4 mod pick=-5
CC(C)c1ccccc1-n1c(SCC(=O)N2CCc3ccccc3C2)nc2ccccc2c1=O,14,4,55*,91,0,VLA-4 mod pick=8
O=C(O)c1ccc(NC2=C/C(=N/S(=O)(=O)c3cccs3)c3ccccc3C2=O)cc1,35,-19,.,100,-16,
CC[C@@H](C(=O)[C@@H](C)[C@@H](O)[C@H](C)[C@@H]1O[C@@H]([C@@H](CC)C(=O)O)CC[C@@H]1C)[C@H]1OC2(C=C[C@@H](O)[C@]3(CC[C@@](C)([C@H]4CC[C@](O)(CC)[C@H](C)O4)O3)O2)[C@H](C)C[C@@H]1C (stereo partly drawn),.,3,.,.,.,
CCN(CC)C(=O)Cc1c(OC)ccc2cc(Br)ccc12,-2,3,9,100,3,
CN(C)CCCn1c(SCC(=O)N2c3ccccc3Sc3ccccc32)nc2ccccc2c1=O,33,-1,53*,95,-1,VLA-4 mod pick=0
CCN1CCN(c2ccc(S(=O)(=O)N3CCCCC3)cc2NC(=O)Cc2ccc(Cl)c(Cl)c2)CC1,56*,.,13,100,.,
CC(C(=O)O)c1ccc2c(c1)CC(=O)c1ccccc1S2 (stereo not drawn),.,-5,.,.,.,
CCN(CC(=O)NCc1cccs1)C(=O)c1ccc(-c2cccc(C(F)(F)F)c2)o1,7,-5,53*,103,-1,VLA-4 mod pick=4
Cc1c(NC(=O)CCC(=O)N2CCCCC2)c(=O)n(-c2ccccc2)n1C,-3,-3,19,91,1,VLA-4 mod pick=2
CCCN1C(=O)/C(=C/c2ccc(C)s2)SC1=Nc1ccc(OC)cc1,1,1,-3,108,1,
Cc1cccc(CCNC(=O)Cn2ncc3c2-c2cc(C)ccc2OC3)c1,.,0,.,.,.,
COc1cnc(NS(=O)(=O)c2ccc(N)cc2)nc1,-4,5,59*,97,-1,VLA-4 mod pick=1
COc1cccc(C(C(=O)NC2CCCCC2)N(C(=O)Cc2cccs2)c2ccc(-n3cnnn3)c(OC)c2)c1 (stereo not drawn),-5,1,54*,102,-1,VLA-4 mod pick=-4
O=c1cc(N=Nc2ccc(Cl)cc2)[nH]c(=O)[nH]1,77*,-1,11,102,0,
O=C(NCc1ccc(C(=O)N2CCOCC2)cc1)c1cccc(Br)c1,.,3,.,.,.,
O=C(CSc1nc2c(c(C(F)(F)F)n1)CCc1ccccc1-2)NCc1ccco1,-2,9,-5,95,2,
Cc1nc2cc(-c3ccc(Cl)cc3)nn2c(C)c1CCC(=O)NCc1ccco1,-3,-5,52*,103,1,VLA-4 mod pick=18
SMILES,Granule exo inh,Rev-erbA mod,VLA-4 inh,ABCB6 inh 2,PG9 Ab binder,others
C#CCOc1ccc2c(C)cc(=O)oc2c1,6,2,52*,99,-1,VLA-4 mod pick=i
N=C(N)N=Nc1c(O)[nH]c2ccc(Br)cc12,0,2,53*,89,-7,VLA-4 mod pick=0
Cc1cc(C)cc(N(CC(=O)Nc2ccc(Br)cc2)S(=O)(=O)c2c(C)[nH]c(=O)[nH]c2=O)c1,-2,-2,2,105,-1,VLA-4 mod pick=12
CCn1c2ccccc2nc2cc3c(cc21)c(Cl)c(=O)c1ccccc13,119*,9,.,102,0,
O=C(N1CCOCC1)N1CCC(NC(=O)C23CC4CC(CC(C4)C2)C3)CC1,5,2,52*,86,0,VLA-4 mod pick=12
Cc1ccccc1Oc1nc2c(C)cccn2c(=O)c1/C=C(\C#N)C(=O)NC1CCS(=O)(=O)C1 (stereo not drawn),82*,-6,10,101,0,
Cc1cc(=O)oc2cc(OCC3CC(c4ccccc4)=NO3)ccc12 (stereo not drawn),8,-1,9,101,.,
COc1ccccc1NC(=O)Nc1cnccn1,2,-3,54*,95,-4,VLA-4 mod pick=0
CCOc1ccc(S(=O)(=O)n2nc(C)c(S(=O)(=O)N3CCOCC3)c2C)cc1,-2,-7,100*,94,0,VLA-4 mod pick=-2
CCOC(=O)c1c(C)nc2sc3c(=O)n(-c4ccc(C)cc4)cnc3c2c1-c1ccc(OC)cc1,1,20,94*,94,1,VLA-4 mod pick=11
CCOC(=O)N1CCC(N2Cc3cccc(C(=O)NCc4ccc(C)cc4)c3C2=O)CC1,12,-1,50*,102,-1,VLA-4 mod pick=14
O=[N+]([O-])c1cc(/C=N/OCc2c(Cl)cccc2Cl)ccc1N1CCOCC1,-1,6,-6,54*,2,
CCCCOCCCNC(=O)C[C@H]1C[C@@]2(C(=O)OC)C(=C[C@H](C(C)(C)C)O[C@@H]2C)N(Cc2cccc3ccccc23)C1=O,.,5,.,.,.,
CCN(CC(=O)Nc1ccc(NC(C)=O)cc1)C(=O)/C=C/c1cccs1,1,-3,54*,101,-1,VLA-4 mod pick=4
COc1cc2c(cc1OC)C(C)N(CCN1C(=O)c3ccccc3C1=O)CC2 (stereo not drawn),9,2,44,400,1,VLA-4 mod pick=-7
Cc1cc(Br)cn2c(Cc3ccccc3C(F)(F)F)c(-c3cccc(Br)c3)nc12,-2,11,.,122,2,
C=CCOC(=O)C1=C(C)NC(=S)NC1/C=C/c1ccccc1 (stereo not drawn),66*,3,7,92,2,
CC(=O)c1c(C)[nH]c(C(=O)CSc2nnc(C3CCCCC3)n2N)c1C,-1,7,52*,92,-1,VLA-4 mod pick=4
CC1(C)C(C(=O)O)N2C(=O)C(NC(=O)Cc3ccccc3)C2S1=O (stereo not drawn),1,-1,59*,98,2,VLA-4 mod pick=-8
Cc1ccc(C(=O)Nc2cccc(-c3cnc4ccccc4n3)c2)cc1,-1,-2,10,96,0,
COc1cc(/C=C2/S/C(=N/S(=O)(=O)c3ccccc3)NC2=O)c([N+](=O)[O-])cc1OC,33,0,52*,99,-1,VLA-4 mod pick=-2

# Screens deposited in PubChem by several laboratories.
